According to PubChem BioAssay:
For some of these results: Entries with a potency or affinity are not part of this list. The source made the active and inactive calls.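 Rule for the calls, unless noted: active = calcium signal ratio cut to more than 3 SD under the fully stimulated control mean yet still positive, in both repeats and the primary screen; inactive = the rest.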

Legend:
[1] = test system: TRPC4 beta (transient receptor potential cation channel C4), mouse; assay: TRPC4 cation channel opening, retest – cell-based, Fluo4 calcium, HEK293 TRPC4beta/mu-opioid, duplicates, 10 µM, confirmation (AID 2426;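 active = fluorescence ratio normalized to control raised more than 50% in primary screen plus both repeat runs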); conditions: Fluo4 calcium fluorescence, at 10 µM; stronger effect = higher value
[2] = test system: transient receptor potential cation channel C4 beta (TRPC4), mouse; assay: TRPC4 cation channel opening, second retest – cell-based, second round, Fluo4, HEK293 TRPC4beta/mu-opioid, 1 µM, confirmation (AID 2461;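 active = primary screen active and over 50% activation in each of two duplicate runs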); conditions: Fluo4 calcium fluorescence, at 1 µM; stronger effect = higher value
[3] = test system: TRPC4 (transient receptor potential cation channel C4 beta), mouse; assay: potentiation of DAMGO EC20 TRPC4 response – cell-based, second round, Fluo-4, HEK293 TRPC4beta/mu-opioid, 1 µM, confirmation (AID 2554;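 active = primary screen hit whose fluorescence ratio, in both repeats, exceeds the weak agonist control mean by 3 SD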); conditions: DAMGO EC20, Fluo-4 calcium flux, at 1 µM; stronger effect = higher value
[4] = test system: TRPC4 beta (transient receptor potential cation channel C4), mouse; assay: potentiation of DAMGO EC20 TRPC4 response – cell-based, Fluo-4, HEK293 TRPC4beta/mu-opioid, confirmation (AID 2555;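 active = primary screen hit whose calcium fluorescence ratio, in both repeats, exceeds the weak agonist control mean by 3 SD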); conditions: DAMGO EC20, Fluo-4 calcium flux, at 10 µM; stronger effect = higher value
[5] = biological target: Short transient receptor potential channel 4 (Mus musculus) (UniProt Q9QUQ5); assay: blockers of DAMGO-evoked TRPC4 calcium flux – cell-based, Fluo4, HEK293 TRPC4beta/mu-opioid, confirmation (AID 2636;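 active = calcium signal cut by more than 3 SD below the full-agonist control yet still positive, in both repeats and the earlier primary screen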); conditions: at 10 µM; stronger effect = higher value
[6] = biological target: Short transient receptor potential channel 4 (Mus musculus) (UniProt Q9QUQ5); assay: blockers of DAMGO-evoked TRPC4 calcium flux – cell-based, second round, Fluo4, HEK293 TRPC4beta/mu-opioid, 1 µM, confirmation (AID 2637); conditions: at 1 µM; stronger effect = higher value
[7] = biological target: Short transient receptor potential channel 4 (Mus musculus) (UniProt Q9QUQ5); assay: calcium entry via TRPC4 opening agents – cell-based, HEK293 TRPC4/mu-opioid, Fluo-4 calcium, dose response (AID 434937;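 active = primary screen activator hit with a dose response curve and TRPC4 channel activation at any tested dose; inactive = no activation, no dose response, or not a primary hit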)
[8] = biological target: Short transient receptor potential channel 4 (Mus musculus) (UniProt Q9QUQ5); assay: potentiation of DAMGO-evoked TRPC4 calcium signal – cell-based, HEK293 TRPC4/mu-opioid, Fluo-4 calcium, EC20 DAMGO, dose response (AID 434941;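 active = earlier screen potentiator hit that boosts the TRPC4 ion channel at some dose, with a dose response; inactive = no potentiation, no dose response, or not a prior hit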;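 note: calcium entry triggered by an EC20 dose of DAMGO at the co-expressed mu-opioid receptor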)
[9] = biological target: Short transient receptor potential channel 4 (Mus musculus) (UniProt Q9QUQ5); assay: block of DAMGO-driven TRPC4 calcium entry – cell-based, HEK293 TRPC4/mu-opioid, Fluo-4 calcium, dose response (AID 434942;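 active = primary screen inhibitor hit that blocks the TRPC4 channel at some tested dose, yielding a dose curve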)
[10] = biological target: Short transient receptor potential channel 6 (Mus musculus) (UniProt Q61143); assay: TRPC6 blockade by TRPC4 inhibitor hits – cell-based, HEK293, membrane potential dye, duplicate, selectivity assay for TRPC4 inhibitor project, confirmation (AID 434948;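 active = active in primary screen and both duplicates, each dropping signal beyond three positive-control SD with fluorescence still positive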); conditions: HEK293 TRPC6, membrane potential dye fluorescence, at 10 µM, stimulated with maximal-effect acetylcholine; stronger effect = higher value
[11] = biological target: Short transient receptor potential channel 6 (Mus musculus) (UniProt Q61143); assay: TRPC6 opening by TRPC4 activator hits – cell-based, HEK293, membrane potential dye, duplicate, selectivity assay for TRPC4 activator project, confirmation (AID 434950;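 active = membrane potential signal rise above negative control mean plus 3 SD in both duplicates, also active in the earlier TRPC4 screen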); conditions: HEK293 TRPC6, membrane potential fluorescence, at 10 µM; activation: stronger effect = higher value; outcome: activation
[12] = biological target: Short transient receptor potential channel 6 (Mus musculus) (UniProt Q61143); assay: positive modulators of mouse TRPC6 channel – HEK293 cells, membrane potential dye, duplicate, selectivity assay for TRPC4 potentiator project, confirmation (AID 434952;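 active = compound raising the membrane signal above positive-control mean plus 3 SD in both repeats, and a primary screen hit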); conditions: HEK293 TRPC6, membrane potential dye fluorescence, at 10 µM, maximal acetylcholine added after compound; stronger effect = higher value
[13] = biological target: Short transient receptor potential channel 4 (Mus musculus) (UniProt Q9QUQ5); assay: calcium flux activators in TRPC4/5HT1a cells, counter-screen for TRPC4 activator project, cell-based, second counter screen, HEK293 TRPC4/5HT1a, Fluo-4 (AID 434977;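 active = calcium signal rise above buffer-control mean plus 5 SD in both duplicates, and also a hit in the primary screen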); conditions: Fluo-4 calcium flux, at 10 µM; stronger effect = higher value
[14] = serotonin-gated TRPC4 signal block – cell-based, second counter screen, HEK293 TRPC4/5HT1a, Fluo-4, counter-screen for TRPC4 inhibitor project, confirmation (AID 434978;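 active = primary screen active whose calcium signal fell more than 3 SD beyond the full-serotonin control mean in both duplicate plates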;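 note: serotonin given first at submaximal then at maximal dose after compound preincubation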); conditions: Fluo-4 calcium flux, at 10 µM, serotonin added to trigger calcium flux; stronger effect = higher value
[15] = test system: TRPC4 (mouse), co-expressed with 5HT1a in HEK293; assay: enhancement of serotonin-evoked TRPC4 response – cell-based, second counter screen, HEK293 TRPC4/5HT1a, Fluo-4, counter-screen for TRPC4 potentiator project, confirmation (AID 434979;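 active = signal rise over 3 SD above mean of control wells given weak agonist, in both repeats and first screen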); conditions: Fluo-4 calcium flux, at 10 µM, serotonin added at its EC20 dose; stronger effect = higher value
[16] = nonspecific calcium rise without TRPC4 – cell-based, HEK293 mu-opioid receptor line, counter-screen for TRPC4 activator project, confirmation (AID 449723;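 active = hit in primary screen, with calcium signal over 5 SD above buffer well mean in both duplicates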;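 note: counter screen cells carry the mu-opioid receptor alone and lack TRPC4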); conditions: HEK293 mu-opioid cells, Fluo-4 calcium fluorescence, at 10 µM; stronger effect = higher value
[17] = nonspecific potentiation of DAMGO calcium response – cell-based, HEK293 mu-opioid receptor line, counter-screen for TRPC4 allosteric potentiator project, confirmation (AID 449724;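 active = calcium signal rise more than 3 SD above the low-dose agonist control mean, in both duplicate plates and the primary screen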); conditions: HEK293 mu-opioid receptor cells, Fluo-4 calcium flux, at 10 µM, compound added before EC20 DAMGO stimulus; stronger effect = higher value
[18] = nonspecific flux increase, KCNQ1-free cells – parental CHO cells, counter-screen for KCNQ1 potentiator project (AID 493006;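 active = duplicate-averaged activation above buffer control mean plus 5 SD of those controls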;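 for activation: fluorescence ratio of max minus min over baseline after K+ and Tl+ depolarization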); conditions: parental CHO-K1 cells, FluxOR thallium flux, at 10 µM; stronger effect = higher value
[19] = biological target: Potassium voltage-gated channel subfamily KQT member 1 (Homo sapiens) (UniProt P51787); assay: enhancement of KCNQ1 channel thallium flux – FluxOR thallium flux, CHO cells, duplicates, confirmation (AID 493007;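 active = potentiation averaged over duplicate wells exceeding buffer-only control mean by more than 3 SD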;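 for outcome: cells depolarized by a potassium plus thallium sulfate stimulus after compound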;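 for potentiation: 0% = buffer-only wells and 100% = R-L3 activator control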); conditions: KCNQ1 cell line, FluxOR thallium flux fluorescence, at 10 µM; stronger effect = higher value, % of reference activator effect, buffer zero
[20] = biological target: Potassium voltage-gated channel subfamily KQT member 2 (Rattus norvegicus) (UniProt O88943); assay: KCNQ2 thallium flux enhancement – KCNQ2-CHO-K1 cells, selectivity assay for KCNQ1 potentiator project (AID 493009;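 active = mean duplicate potentiation above the buffer control mean plus 5 SD of buffer wells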;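 note: assay conditions were tuned for KCNQ1 rather than KCNQ2 modulators; signal is max minus min fluorescence divided by baseline after thallium stimulus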); conditions: FluxOR thallium flux fluorescence, at 10 µM; stronger effect = higher value, scaled: buffer 0, activator control 100
Chain of Potassium voltage-gated channel subfamily KQT member 2 (Rattus norvegicus) (O88943 whole entry, looked up): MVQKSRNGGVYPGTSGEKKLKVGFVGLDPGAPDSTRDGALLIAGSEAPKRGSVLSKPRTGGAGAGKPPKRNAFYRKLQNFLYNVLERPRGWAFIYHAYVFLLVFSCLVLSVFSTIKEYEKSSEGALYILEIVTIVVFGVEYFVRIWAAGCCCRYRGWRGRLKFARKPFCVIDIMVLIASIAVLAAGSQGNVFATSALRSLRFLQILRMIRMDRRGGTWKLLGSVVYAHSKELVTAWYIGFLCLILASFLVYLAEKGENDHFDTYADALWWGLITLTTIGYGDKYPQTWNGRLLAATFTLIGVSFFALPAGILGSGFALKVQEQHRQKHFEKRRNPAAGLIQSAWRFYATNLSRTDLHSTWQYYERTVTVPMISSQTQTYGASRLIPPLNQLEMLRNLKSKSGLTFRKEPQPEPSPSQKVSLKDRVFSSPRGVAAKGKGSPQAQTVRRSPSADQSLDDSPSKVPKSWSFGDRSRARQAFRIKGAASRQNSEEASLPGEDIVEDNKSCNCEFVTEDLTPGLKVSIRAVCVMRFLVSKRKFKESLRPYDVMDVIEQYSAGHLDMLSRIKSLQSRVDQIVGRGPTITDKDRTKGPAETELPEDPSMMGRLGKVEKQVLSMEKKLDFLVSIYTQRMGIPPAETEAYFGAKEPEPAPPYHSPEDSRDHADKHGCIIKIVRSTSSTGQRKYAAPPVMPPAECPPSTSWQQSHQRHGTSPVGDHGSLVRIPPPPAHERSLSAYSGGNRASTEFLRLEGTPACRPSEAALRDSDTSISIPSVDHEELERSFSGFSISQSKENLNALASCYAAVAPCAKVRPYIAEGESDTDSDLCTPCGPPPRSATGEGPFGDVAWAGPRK

Chain of Short transient receptor potential channel 6 (Mus musculus) (Q61143 whole entry, looked up): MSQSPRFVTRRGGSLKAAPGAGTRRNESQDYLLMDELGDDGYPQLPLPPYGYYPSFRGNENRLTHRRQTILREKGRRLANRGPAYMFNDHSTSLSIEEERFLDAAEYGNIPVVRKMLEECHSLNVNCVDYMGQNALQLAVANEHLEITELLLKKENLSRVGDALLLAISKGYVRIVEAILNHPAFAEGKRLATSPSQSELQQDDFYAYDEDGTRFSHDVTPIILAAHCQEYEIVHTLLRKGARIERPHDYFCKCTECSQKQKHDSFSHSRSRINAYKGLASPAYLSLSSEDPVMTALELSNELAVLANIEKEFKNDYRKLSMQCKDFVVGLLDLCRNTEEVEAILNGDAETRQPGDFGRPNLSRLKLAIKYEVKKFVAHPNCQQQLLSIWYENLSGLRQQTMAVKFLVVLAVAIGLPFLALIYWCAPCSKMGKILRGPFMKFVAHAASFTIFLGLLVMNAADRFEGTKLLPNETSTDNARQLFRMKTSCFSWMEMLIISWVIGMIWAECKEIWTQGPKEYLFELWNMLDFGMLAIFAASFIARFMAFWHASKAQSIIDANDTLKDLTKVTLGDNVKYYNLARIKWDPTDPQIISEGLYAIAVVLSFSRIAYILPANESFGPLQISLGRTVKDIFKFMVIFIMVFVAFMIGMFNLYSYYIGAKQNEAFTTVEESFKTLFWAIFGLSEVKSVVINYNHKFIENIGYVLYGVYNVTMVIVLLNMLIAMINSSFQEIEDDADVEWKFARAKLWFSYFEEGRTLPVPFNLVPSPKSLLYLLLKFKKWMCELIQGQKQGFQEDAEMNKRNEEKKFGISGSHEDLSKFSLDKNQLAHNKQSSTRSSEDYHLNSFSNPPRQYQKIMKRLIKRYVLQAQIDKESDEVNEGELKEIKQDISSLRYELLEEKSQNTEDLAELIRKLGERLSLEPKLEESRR
Chain of Short transient receptor potential channel 4 (Mus musculus) (Q9QUQ5 whole entry, looked up): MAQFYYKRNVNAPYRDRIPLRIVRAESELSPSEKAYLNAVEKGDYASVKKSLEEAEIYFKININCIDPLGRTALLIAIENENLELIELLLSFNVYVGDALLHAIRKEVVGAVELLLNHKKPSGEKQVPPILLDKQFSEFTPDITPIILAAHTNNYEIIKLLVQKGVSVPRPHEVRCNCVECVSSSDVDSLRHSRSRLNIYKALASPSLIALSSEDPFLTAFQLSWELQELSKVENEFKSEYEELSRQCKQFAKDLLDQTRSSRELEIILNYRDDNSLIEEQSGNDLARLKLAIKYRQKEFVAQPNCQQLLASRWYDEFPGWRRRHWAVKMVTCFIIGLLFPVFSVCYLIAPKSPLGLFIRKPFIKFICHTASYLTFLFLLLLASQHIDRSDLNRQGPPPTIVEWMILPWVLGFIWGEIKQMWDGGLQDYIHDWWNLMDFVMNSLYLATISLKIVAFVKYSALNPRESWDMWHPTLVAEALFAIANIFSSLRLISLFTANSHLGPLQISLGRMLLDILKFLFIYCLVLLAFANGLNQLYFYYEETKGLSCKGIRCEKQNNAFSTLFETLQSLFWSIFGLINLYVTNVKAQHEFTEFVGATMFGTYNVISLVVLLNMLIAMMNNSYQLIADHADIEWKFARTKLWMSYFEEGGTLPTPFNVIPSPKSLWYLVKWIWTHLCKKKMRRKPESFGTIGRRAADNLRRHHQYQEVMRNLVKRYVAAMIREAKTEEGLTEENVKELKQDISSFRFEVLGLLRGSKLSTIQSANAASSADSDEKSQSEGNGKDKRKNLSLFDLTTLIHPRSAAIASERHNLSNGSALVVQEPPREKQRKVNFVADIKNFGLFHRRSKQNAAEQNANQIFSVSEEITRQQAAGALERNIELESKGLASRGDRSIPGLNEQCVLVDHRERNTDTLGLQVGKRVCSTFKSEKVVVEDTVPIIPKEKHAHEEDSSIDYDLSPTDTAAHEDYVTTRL
Chain of Potassium voltage-gated channel subfamily KQT member 1 (Homo sapiens) (P51787 whole entry, looked up): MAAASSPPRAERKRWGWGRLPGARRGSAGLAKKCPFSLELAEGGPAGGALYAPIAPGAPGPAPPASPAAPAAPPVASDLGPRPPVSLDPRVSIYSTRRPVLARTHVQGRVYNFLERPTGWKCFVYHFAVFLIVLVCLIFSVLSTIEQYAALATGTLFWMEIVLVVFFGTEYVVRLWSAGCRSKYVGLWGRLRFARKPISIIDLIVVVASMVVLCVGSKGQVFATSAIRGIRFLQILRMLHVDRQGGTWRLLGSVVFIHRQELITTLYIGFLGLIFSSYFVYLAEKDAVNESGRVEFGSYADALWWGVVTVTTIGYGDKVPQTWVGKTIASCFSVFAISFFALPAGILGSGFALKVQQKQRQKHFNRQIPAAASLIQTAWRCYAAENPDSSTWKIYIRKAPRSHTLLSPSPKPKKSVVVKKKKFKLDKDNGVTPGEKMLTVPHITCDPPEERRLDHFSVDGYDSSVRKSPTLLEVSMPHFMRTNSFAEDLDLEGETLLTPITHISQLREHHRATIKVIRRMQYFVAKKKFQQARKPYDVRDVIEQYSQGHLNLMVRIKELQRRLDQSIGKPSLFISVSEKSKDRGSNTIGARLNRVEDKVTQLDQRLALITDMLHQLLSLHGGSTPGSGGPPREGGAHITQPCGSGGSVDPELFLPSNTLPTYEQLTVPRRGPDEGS

Cc1ccc(S(=O)(=O)c2c(C(=O)c3ccccc3)cnc3cc4c(cc23)OCCO4)cc1
active: potentiation [15] 14.5%
inactive: outcome [1] | outcome [2] | outcome [3] | outcome [4] | outcome [5] | outcome [6] | outcome [7] | outcome [8] | outcome [9] | outcome [10] | outcome [11] | outcome [12] | outcome [13] | outcome [14] | outcome [16] | outcome [17]

O=S(=O)(NCC1NCCc2ccccc21)c1ccccc1 (centres undefined)
inactive: outcome [1] | outcome [2] | outcome [3] | outcome [4] | outcome [5] | outcome [6] | outcome [7] | outcome [8] | outcome [9] | outcome [10] | outcome [11] | outcome [12] | outcome [13] | outcome [14] | outcome [15] | outcome [16] | outcome [17]

Cc1cc(Nc2ccc3c(c2)OCCO3)c2cccc(C)c2n1
inactive: outcome [1] | outcome [2] | outcome [3] | outcome [4] | outcome [5] | outcome [6] | outcome [7] | outcome [8] | outcome [9] | outcome [10] | outcome [11] | outcome [12] | outcome [13] | outcome [14] | outcome [15] | outcome [16] | outcome [17]

O=C(Nc1nc(N2C(=O)c3ccccc3C2=O)n(-c2ccccc2)n1)c1ccc(Cl)cc1
inactive: outcome [1] | outcome [2] | outcome [3] | outcome [4] | outcome [5] | outcome [6] | outcome [7] | outcome [8] | outcome [9] | outcome [10] | outcome [11] | outcome [12] | outcome [13] | outcome [14] | outcome [15] | outcome [16] | outcome [17]

CCN(CC(=O)NCc1ccc(Cl)cc1)CC(=O)NC1(C#N)CCCC1
inactive: outcome [1] | outcome [2] | outcome [3] | outcome [4] | outcome [5] | outcome [6] | outcome [7] | outcome [8] | outcome [9] | outcome [10] | outcome [11] | outcome [12] | outcome [13] | outcome [14] | outcome [15] | outcome [16] | outcome [17]

CN(C)S(=O)(=O)N1CCC(CCCC2CCN(S(=O)(=O)N(C)C)CC2)CC1
active: potentiation [4] 11% | potentiation [15] 8.71% | activation [18] 228% | potentiation [19] 99.5% | potentiation [20] 288%
inactive: outcome [1] | outcome [2] | outcome [3] | outcome [5] | outcome [6] | outcome [7] | outcome [8] | outcome [9] | outcome [10] | outcome [11] | outcome [12] | outcome [13] | outcome [14] | outcome [16] | outcome [17]

CCCCN(CC)CCCNC(=O)c1cc2cc3ccc(C)cc3nc2o1
active: potentiation [3] 19% | potentiation [15] 21.8%
inactive: outcome [1] | outcome [2] | outcome [4] | outcome [5] | outcome [6] | outcome [7] | outcome [8] | outcome [9] | outcome [10] | outcome [11] | outcome [12] | outcome [13] | outcome [14] | outcome [16] | outcome [17] | outcome [18] | outcome [19] | outcome [20]

CCN(CC)CCNC(=O)c1cc2c(-c3cccc(OC)c3)nn(C)c2s1
inactive: outcome [1] | outcome [2] | outcome [3] | outcome [4] | outcome [5] | outcome [6] | outcome [7] | outcome [8] | outcome [9] | outcome [10] | outcome [11] | outcome [12] | outcome [13] | outcome [14] | outcome [16] | outcome [17]
active: potentiation [15] 20.8%

CN(CCCNC(=O)CCCOc1cc(=O)n(C)c2ccccc12)Cc1ccccc1
inactive: outcome [1] | outcome [2] | outcome [5] | outcome [6] | outcome [7] | outcome [8] | outcome [9] | outcome [10] | outcome [11] | outcome [12] | outcome [13] | outcome [14] | outcome [16] | outcome [17] | outcome [18] | outcome [19] | outcome [20]
active: potentiation [3] 21% | potentiation [4] 14% | potentiation [15] 20.2%

Cc1ccc(C(=O)O)cc1N=Cc1cc(Br)cc(Br)c1O
active: activation [18] 222% | potentiation [19] 164% | potentiation [20] 192%
inactive: outcome [1] | outcome [2] | outcome [3] | outcome [4] | outcome [5] | outcome [6] | outcome [7] | outcome [8] | outcome [9] | outcome [10] | outcome [11] | outcome [12] | outcome [13] | outcome [14] | outcome [15] | outcome [16] | outcome [17]

CCCCCCCCCC[n+]1cccc2c3ccccc3ccc21
active: activation [18] 245% | potentiation [19] 64% | potentiation [20] 194%
inactive: outcome [1] | outcome [2] | outcome [3] | outcome [4] | outcome [5] | outcome [6] | outcome [7] | outcome [8] | outcome [9] | outcome [10] | outcome [11] | outcome [12] | outcome [13] | outcome [14] | outcome [15] | outcome [16] | outcome [17]

CCCc1nc2oc3c(NCCCN(C)C)ncnc3c2c2c1CCCC2
inactive: outcome [1] | outcome [2] | outcome [3] | outcome [4] | outcome [5] | outcome [6] | outcome [7] | outcome [8] | outcome [9] | outcome [10] | outcome [11] | outcome [12] | outcome [13] | outcome [14] | outcome [15] | outcome [16] | outcome [17] | outcome [18] | outcome [19] | outcome [20]

O=C(Nc1ccnn1C1CCN(Cc2cc3ccccc3[nH]2)CC1)C1CCOC1 (centres undefined)
inactive: outcome [1] | outcome [2] | outcome [3] | outcome [4] | outcome [5] | outcome [6] | outcome [7] | outcome [8] | outcome [9] | outcome [10] | outcome [11] | outcome [12] | outcome [13] | outcome [14] | outcome [15] | outcome [16] | outcome [17]
active: activation [18] 163% | potentiation [19] 53.5% | potentiation [20] 180%

O=C(CNc1ccc(Br)cc1)c1ccc(O)cc1
inactive: outcome [1] | outcome [2] | outcome [3] | outcome [4] | outcome [6] | outcome [7] | outcome [8] | outcome [9] | outcome [11] | outcome [12] | outcome [13] | outcome [14] | outcome [15] | outcome [16] | outcome [17]
active: inhibition [5] 82% | inhibition [10] 60.5%
